{"source": "PubChem BioAssay AID743047", "about": "(Broad Institute, 2013)", "note": "Measured potencies and affinities stand elsewhere. A number with no mark means an inactive call. The source made the active and inactive calls. How the calls were made is not given here."}
{"experiment": "PAX5 activity inhibitors, dose response, selectivity assay for PAX8 inhibitor project, cell-based, plate reader, dry powder samples (AID 743047)", "conditions": "cell-based PAX5 selectivity counter-screen; series mostly up to 50 µM"}
{"smiles": "CN(C[C@H]1N[C@@H](CO)[C@@H]1c1ccc(C2=CCCC2)cc1)C(=O)c1ccc(F)cc1", "activity change, negative = inhibition": "225% [at 8 µM]"}
{"smiles": "O=C(CCCN1C(=O)/C(=C\\c2cccc(Br)c2)SC1=S)Nc1ccccn1", "outcome": "inactive"}
{"smiles": "COc1cc(/C=C2\\SC(=S)N(CCC(=O)N3CCCCC3)C2=O)cc(OC)c1OC", "outcome": "inactive"}
{"smiles": "COCC(=O)N1[C@H](CO)[C@H](c2ccc(-c3cccnc3)cc2)[C@@H]1C#N", "outcome": "inactive"}
{"smiles": "CC(C)(C)c1nnc(NC(=O)CCS(=O)(=O)c2ccccc2)s1", "outcome": "inactive"}
{"smiles": "COc1ccc(S(=O)(=O)Nc2ccc3c(c2)CC(=O)N([C@@H](C)CO)C[C@@H](C)[C@@H](CN(C)Cc2ccc(-c4ccccc4)cc2)O3)cc1", "outcome": "inactive"}
{"smiles": "O=C1/C(=C/c2ccccc2F)SC(=S)N1CC(=O)N1CCCCC1c1cccnc1", "note": "(configuration not stated)", "outcome": "inactive"}
{"smiles": "C[C@H](CO)N1C[C@H](C)[C@H](CN(C)C(=O)Nc2ccc(-c3cccs3)cc2)OCc2cnnn2CCCC1=O", "outcome": "inactive"}
{"smiles": "O=C(c1cc(-c2cccs2)on1)N1CCN(C(c2ccccc2)c2ccccc2)CC1", "outcome": "inactive"}
{"smiles": "O=C(CCS(=O)(=O)c1ccccc1)Nc1nc2ccc(F)cc2s1", "outcome": "inactive"}
{"smiles": "CC1(C)CC(=O)c2sc(NC(=O)CCS(=O)(=O)c3ccccc3)nc2C1", "outcome": "inactive"}
{"smiles": "O=C(CCCN1C(=O)/C(=C\\c2cccc(Br)c2)SC1=S)Nc1cccnc1", "outcome": "inactive"}
